Hits are enriched below; roughly 3.5% of the tested compounds scored in any of these assays.
ANO1 activ: TMEM16A chloride channel activators or potentiators, primary screen, cell-based, HTS | B-score at 10 µM | Anoctamin-1 (Mus musculus), Q8BHY3 | HEK293 TMEM16A/YFP-H148Q/I152L, iodide quench fluorescence; active compounds read low | 0.3% of 340,000 active;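 active = fluorescence-ratio B-score plate-corrected deviation score at least 3 library SD below zero, with starting fluorescence score within 5 deviations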;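 note: channel opened by trigger with iodide after compound preincubation; score built on the fluorescence ratio of max minus min over baseline; more negative score means more quench and so TMEM16A activation or potentiation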
ANO1 block: TMEM16A chloride channel inhibitors, primary screen, cell-based, HTS. HEK293 TMEM16A/YFP iodide influx fluorescence, ionomycin. Anoctamin-1 (Mus musculus), Q8BHY3. normalized B-score (activity score, 25-100; higher = stronger inhibition) at 10 µM. 1.2% of 310,000 active. AID 588511, 2011;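 active = ratio plate-corrected score three or more library SD toward inhibition, starting fluorescence score within five deviations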;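 note: score derived from kinetic fluorescence span divided by baseline fluorescence per well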
KCNK9 block: KCNK9 potassium channel inhibitors, primary screen, HEK293 cells, thallium flux; Potassium channel subfamily K member 9 (Homo sapiens), Q9NPC2; FluxOR thallium flux fluorescence; active compounds read low; B-score at 10 µM; 1.2% of 310,000 active;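 active = ratio B-score over 3 SD below the library mean, with starting fluorescence within 5 SD of its mean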;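 note: negative B-score means less thallium flux so channel inhibition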
Target sequence (Q9NPC2 whole entry, looked up): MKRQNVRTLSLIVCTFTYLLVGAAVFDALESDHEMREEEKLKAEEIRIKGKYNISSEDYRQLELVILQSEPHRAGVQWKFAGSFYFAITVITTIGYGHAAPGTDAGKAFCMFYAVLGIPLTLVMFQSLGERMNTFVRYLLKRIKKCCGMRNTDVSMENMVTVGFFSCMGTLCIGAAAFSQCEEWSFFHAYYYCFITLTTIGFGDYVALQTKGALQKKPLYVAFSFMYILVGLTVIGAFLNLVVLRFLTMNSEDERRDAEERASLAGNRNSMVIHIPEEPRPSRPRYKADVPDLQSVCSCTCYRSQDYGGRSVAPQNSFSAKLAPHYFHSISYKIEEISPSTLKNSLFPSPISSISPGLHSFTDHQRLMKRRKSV
Kir21 block: inhibitors of mouse Kir2.1 inward-rectifier potassium channel; Inward rectifier potassium channel 2 (Mus musculus), P35561; B-score at 10 µM; HEK293-Kir2.1, FluxOR thallium flux fluorescence; active compounds read low; 0.85% of 310,000 active;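 active = fluorescence ratio B-score at or below minus 3 SD of library scores, with starting-brightness B-score within 2 SD, cut at about -4.2 in these data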;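 note: channel flux triggered by added potassium and thallium sulfate stimulus; B-score of peak minus minimum fluorescence over baseline after thallium stimulus; more negative B-score means stronger Kir2.1 block with less thallium influx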
KCNK3 block: human KCNK3 channel inhibitors, primary screen, CHO cells, FluxOR thallium flux, B-score | AID 602410, 2012 | 0.84% of 340,000 active | B-score at 10 µM | FluxOR fluorescence; active compounds read low;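 active = B-score under library mean minus 4 SD, starting fluorescence ratio at most library mean plus 5 SD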;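 note: more negative B-score means stronger inhibition of thallium flux through KCNK3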
KCNK3 confirm: retest of human KCNK3 channel inhibitors, confirmation, CHO cells, FluxOR thallium flux, triplicate | shares compounds with KCNK3 block | FluxOR fluorescence; 0% buffer, 100% carvedilol maximal block | ratio percent of control, % at 10 µM | 99% of 2,400 active | AID 651638, 2012;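 active = ratio percent of control, averaged over triplicates, above buffer control mean plus 5 SD, cut at about 64% in these data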;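 note: ratio is the fluorescence rise from min to max over baseline after thallium stimulus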
KCNK3 noninduced: thallium flux inhibition in non-induced cells, primary screen, counter-screen for KCNK3 inhibitor project, cell-based, non-induced KCNK3 line, FluxOR thallium, triplicate; shares compounds with KCNK3 block; non-induced KCNK3 parental cells; active compounds read low; thallium flux ratio (lower = more inhibition) at 10 µM; 40% of 2,400 active; AID 651747, 2012;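 active = thallium flux ratio, averaged over three wells, more than 5 SD below the buffer control mean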;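 note: host cells are CHO cells without KCNK3 induction; ratio is peak minus trough fluorescence over baseline then normalized to buffer controls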
Starred values were filed as active, the others as inactive; i = inactive; x = not tested or not shown.

SMILES | ANO1 activ | ANO1 block | KCNK9 block | Kir21 block | KCNK3 block | KCNK3 confirm | KCNK3 noninduced
Cc1ccc(O)c(C(=O)c2cc(C(=O)NCCC(C)C)c(=O)n(CCC(C)C)c2)c1 | i | i | i | -0.22 | -9.5* | 132* | 0.16*
CCCCn1c(O)c(C(CC)=NCc2ccc3c(c2)OCO3)c(=O)[nH]c1=O | i | i | -6.9* | 0.32 | -9.7* | 117* | i
O=c1c2ccccc2nc(/C=C\c2ccccc2[N+](=O)[O-])n1-c1ccccc1O | i | i | i | 0.64 | -10* | 112* | 0.14*
Clc1ccc(C(c2ccc(Cl)cc2)n2cc[n+](CC(OCc3ccc(Cl)cc3Cl)c3ccc(Cl)cc3Cl)c2)cc1 (configuration not stated) | i | i | x | x | i | x | x
CC(C)(C)N1CC(C(=O)c2ccccc2)C1c1ccccc1 (configuration not stated) | i | x | x | x | i | x | x
CCC(C(=O)N1CCC2(CC1)OCCO2)n1c2ccccc2c2nc(=O)cc(C)n21 (configuration not stated) | i | i | i | 0.44 | -10* | 90* | i
CN1CCC2(O)OCCCC2C1 (configuration not stated) | i | i | i | -2.2 | i | x | x
COc1ccc(C(O)P(=O)(OC(C)C)OC(C)C)cc1 (configuration not stated) | i | i | i | -0.08 | i | x | x
C#C[C@]1(O)CC[C@H]2[C@@H]3CCC4=Cc5nc6nc7ccccc7n6cc5C[C@]4(C)[C@H]3CC[C@@]21C | i | i | x | x | -16* | 132* | 0.12*
CCCNC(=O)N1[C@H]2CC[C@@H]1C(C(=O)OC)=C(c1cccc(OC)c1OC)C2 | i | i | i | 0.04 | i | x | x
